Reference: PubChem BioAssay AID720518 (National Center for Advancing Translational Sciences (NCATS), 2013)
Inconclusive results are not listed. A number with no mark means an inactive call. Calls come from the whole dose curve.

experiment: qHTS for Inhibitors of Cell Surface uPA Generation: Wild-type Protective Antigen (WT-PrAg) Counterscreen for Cherry-picked Compounds; settings: cells, WT protective antigen toxicity counterscreen; series mostly up to 115 µM; activity (protection): at the top concentration; note: 0% is about no effect

Row | SMILES | activity (protection)
1 | O=C(CNS(=O)(=O)c1ccc(F)cc1)Nc1ccccc1 | -0.098%
2 | CCOCc1nnc(NC(=O)C2CCN(C(=O)C3CC(=O)N(c4ccc(C)cc4)C3)CC2)s1 (stereo not drawn) | -1.11%
3 | COc1ccc2c(ccn2S(=O)(=O)c2ccccc2)c1 | -2.44%
4 | CC1(C)CC(=O)C=C(c2ccc3ccccc3c2)C1 | 0.346%
5 | COc1ccccc1C(=O)Nc1cccc(C(=O)c2ccccc2)c1 | -1.53%
6 | Cc1ccc(NC(=O)C(C)S)cc1 (stereo not drawn) | -2.35%
7 | CCN(CC)c1c([N+](=O)[O-])c(=O)sc2ccccc12 | -0.788%
8 | COc1ccc(C(=O)N2CCN(c3ccc(C(C)=O)cc3)CC2)cc1S(=O)(=O)N1CCCC1 | -0.95%
9 | Cc1nn2c(=O)cc(CSc3nc4ccccc4[nH]3)nc2s1 | 0.787%
10 | CCC(C)NC(=O)c1ccc2nc(-c3ccc(OC)c(OC)c3)c(-c3ccc(OC)c(OC)c3)nc2c1 (stereo not drawn) | -2.18%
11 | CC(C)(C)n1ncc2c(=O)n(Cc3ccc(Cl)cc3)cnc21 | -2.17%
12 | Cc1ccc(NC(=O)CCCn2c(=S)[nH]c3ccsc3c2=O)cc1C | 4.68%
13 | C=C1C(=O)[C@@]23[C@H](O)C[C@@H]4C(C)(C)CC[C@H](O)[C@]4(C)[C@@H]2C[C@H](O)[C@@H]1[C@H]3O | -0.321%
14 | CC(C)NC(=O)NC(=O)CN1C(=O)NC(Cc2c[nH]c3ccccc23)C1=O (stereo not drawn) | -0.356%
15 | Cc1cc(C)c(NC(=O)Cn2nnc(C(=O)NCc3ccc4c(c3)OCO4)c2N)c(C)c1 | 3.21%
16 | CCOc1ccc(-c2n[nH]c(=S)n2Cc2ccccc2)cc1 | -0.239%
17 | COc1ccc(NC(=O)CCNS(=O)(=O)c2ccccc2F)cc1S(=O)(=O)N1CCOCC1 | -0.848%
18 | CC1(C(=O)OCC(=O)Nc2ccc(Cl)cn2)CC1(Cl)Cl (stereo not drawn) | 5.25%
19 | Cc1cccc(N2C(=O)N3[C@H](c4ccc(F)cc4)[C@@H]4C(=O)N(C5CCCCC5)C(=O)[C@@H]4[C@]3(Cc3ccc(Cl)cc3)C2=O)c1 | 8.87%
20 | O=C(C1=C[C@H](c2ccccc2)C[C@H](OCCCCO)O1)N1CCN(Cc2ccc3c(c2)OCO3)CC1 | -2.28%
21 | Cc1c(C(=O)N(Cc2ccccc2Cl)C2CCS(=O)(=O)C2)oc2ccccc12 (stereo not drawn) | -2.16%
22 | CC(/C=C/C1(O)C(C)CC(O)CC1(C)C)OC1OC(CO)C(O)C(O)C1O (stereo not drawn) | 1.61%
23 | CC(=O)c1cccc(NC(=O)N2C3CCC2CC(O)(c2cccnc2)C3)c1 (stereo not drawn) | 2.27%
